Test [1] can be described thus: qHTS assay to identify small molecule agonists of the peroxisome proliferator-activated receptor delta (PPARd) signaling pathway - cell viability counter screen (AID 743211). Further: nearly all actives have a fitted effect of over 55% in size. Further: potency means the concentration at half of the fitted maximal effect. The procedure, abridged:
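PPARd-bla HEK293H cells (UAS-beta-lactamase reporter) were treated with compounds for 17 h at 37 C. Viability was then read in the same wells by CellTiter-Glo luminescence after 30 min at room temperature.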

For test [2], the target named is Peroxisome proliferator-activated receptor delta (Homo sapiens) (UniProt Q03181). The experiment in a line: qHTS assay to identify small molecule agonists of the peroxisome proliferator-activated receptor delta (PPARd) signaling pathway (AID 743212; calls by dose curve; further: on the % scale 0 is the no-effect control and ±100 the full control effect). The procedure, abridged: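 Beta-lactamase reporter readout: a ratiometric FRET signal from the LiveBLAzer substrate after 2 h at room temperature. Compound exposure at 37 °C in PPARδ-bla HEK293H cells driven by an upstream activator sequence.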
Chain of Peroxisome proliferator-activated receptor delta (Homo sapiens) (Q03181 whole entry, looked up): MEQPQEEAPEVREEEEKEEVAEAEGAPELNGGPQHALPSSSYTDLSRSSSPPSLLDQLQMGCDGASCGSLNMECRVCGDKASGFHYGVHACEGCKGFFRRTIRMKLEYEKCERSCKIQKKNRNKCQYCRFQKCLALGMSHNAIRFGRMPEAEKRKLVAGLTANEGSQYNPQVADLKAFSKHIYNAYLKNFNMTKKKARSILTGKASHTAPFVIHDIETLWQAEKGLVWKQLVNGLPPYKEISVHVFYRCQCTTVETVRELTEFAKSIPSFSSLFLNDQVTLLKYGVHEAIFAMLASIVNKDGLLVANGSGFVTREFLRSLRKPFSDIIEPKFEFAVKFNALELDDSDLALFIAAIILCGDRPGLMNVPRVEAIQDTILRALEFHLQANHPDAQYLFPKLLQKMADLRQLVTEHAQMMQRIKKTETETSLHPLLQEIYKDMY
(In general: qHTS replaces the single test concentration by a dilution series.)

Test [3] in a line: qHTS assay to identify small molecule agonists of the farnesoid-X-receptor (FXR) signaling pathway - cell viability counter screen (AID 743218). Further: nearly all actives have a fitted effect of over 45% in size. Further: potency means the concentration at half of the fitted maximal effect. The procedure, abridged:
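Viability of FXR-bla HEK 293T cells is measured by ATP-based CellTiter-Glo luminescence following 16 h compound treatment at 37 C and a prior 2 h room-temperature beta-lactamase substrate step.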

The target in test [4] is Bile acid receptor (Homo sapiens) (UniProt Q96RI1). The experiment in a line: qHTS assay to identify small molecule agonists of the farnesoid-X-receptor (FXR) signaling pathway (AID 743220; active means well fitted activation curve with a large enough effect in the signal ratio in the repeat runs, not every such curve was filed as active; the % refers to the signal ratio; further: on the % scale 0 is the no-effect control and ±100 the full control effect). The procedure, abridged:
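FXR-UAS-bla HEK 293T cells carrying a UAS-driven beta-lactamase reporter were plated for 5 h at 37C/5% CO2, then exposed to DMSO-dissolved Tox21 10K compounds for 16 h at 37C. A LiveBLAzer B/G FRET substrate was loaded for 2 h at room temperature before fluorescence reading.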

Test [5] in a line: qHTS assay to identify small molecule agonists of the vitamin D receptor (VDR) signaling pathway - cell viability counter screen (AID 743224). Further: nearly all actives have a fitted effect of over 50% in size. Further: potency means the concentration at half of the fitted maximal effect. The procedure, abridged: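 Compounds were pin-transferred onto VDR-bla cells plated 4 h earlier; following 16 h incubation at 37C, cell viability was quantified by CellTiter-Glo luminescence after 30 min at room temperature.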
A short description of test [6]: qHTS assay to identify small molecule antagonists of the vitamin D receptor (VDR) signaling pathway - cell viability counter screen (AID 743225). Further: nearly all actives have a fitted effect of over 50% in size. Further: potency means the concentration at half of the fitted maximal effect. The procedure, abridged: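 VDR-bla HEK 293T cells, 4 h pre-incubation at 37C, then compound plus 1-alpha,25-dihydroxyvitamin D3 (3 nM final) for 16 h. After the beta-lactamase FRET read, CellTiter-Glo was added to the same wells; luminescence after 30 min at room temperature.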

A short description of test [7]: qHTS assay to identify small molecule agonists of the NFkB signaling pathway - cell viability counter screen (AID 1159515; calls by dose curve; further: nearly all actives have a fitted effect of over 55% in size; further: potency means the concentration at half of the fitted maximal effect). The procedure, abridged:
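Parallel cytotoxicity counter screen in ME-180 cells carrying an NFkB-response-element beta-lactamase reporter, 2,000 cells/well. Compound exposure lasted 5 hr at 37 C, 5% CO2. Cell viability was quantified by CellTiter-Glo luminescence.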

Test [8] in a line: qHTS assay to identify small molecule agonists of the endoplasmic reticulum stress response signaling pathway (AID 1159516; active means well fitted activation curve with a large enough effect in the signal ratio in the repeat runs, not every such curve was filed as active; the % refers to the signal ratio; further: on the % scale 0 is the no-effect control and ±100 the full control effect). The procedure, abridged:
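Using a HeLa line with an ESRE-driven beta-lactamase gene, agonist activity was measured by FRET substrate fluorescence (460 and 530 nm emission) after cells were treated with compounds for 5 hr at 37 C and 5% CO2.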

A short description of test [9]: qHTS assay to identify small molecule antagonists of the retinoid-related orphan receptor gamma (ROR-gamma) signaling pathway - cell viability counter screen (AID 1159520). Further: on the % scale 0 is the no-effect control and ±100 the full control effect; nearly all actives have a fitted effect of over 50% in size. The procedure, abridged:
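Cytotoxicity was read from cellular ATP (CellTiter-Glo luminescence) after 16 hr at 37 C with 1 uM doxycycline induction. The inducer was added 2 hr after compound transfer to Tet-on ROR gamma CHO cells.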

Test [10] can be described thus: qHTS assay to identify small molecule antagonists of the peroxisome proliferator-activated receptor delta (PPARd) signaling pathway - cell viability counter screen (AID 743213). Further: nearly all actives have a fitted effect of over 50% in size. Further: potency means the concentration at half of the fitted maximal effect. The procedure, abridged:
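Agonist-stimulated (L165041, 300 nM final) HEK293H PPARd UAS-bla cells are exposed to compounds for 17 h at 37 C, and ATP-based luminescence (CellTiter-Glo) from the same wells reports cytotoxicity.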

For test [11], the target named is Nuclear receptor ROR-gamma (Homo sapiens) (UniProt P51449). The experiment in a line: qHTS assay to identify small molecule antagonists of the retinoid-related orphan receptor gamma (ROR-gamma) signaling pathway (AID 1159521). The procedure, abridged:
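Tet-on RORγ CHO cells carrying a ROR response element–luciferase reporter were pretreated with compounds for 2 h, then induced with 1 uM (final) doxycycline hyclate for 16 h at 37 C. Antagonism was read as decreased ONE-Glo luminescence.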

Test [12] is described as follows: qHTS assay to identify small molecule agonists of the AP-1 signaling pathway - cell viability counter screen (AID 1159525; calls by dose curve; further: nearly all actives have a fitted effect of over 55% in size). The procedure, abridged: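 Intracellular ATP by Cell Titer Glo luminescence (30 min, RT) in the same ME-180 AP-1-bla wells after the 5 h compound exposure at 37 °C. Normalised to tetra n-octyl ammonium bromide and DMSO controls.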
Test [13] can be described thus: qHTS assay to identify small molecule agonists of the AP-1 signaling pathway (AID 1159526; calls by dose curve; further: on the % scale 0 is the no-effect control and ±100 the full control effect).
Test [14] concerns the target Peroxisome proliferator-activated receptor delta (Homo sapiens) (UniProt Q03181). Nature of the test: qHTS assay to identify small molecule antagonists of the peroxisome proliferator-activated receptor delta (PPARd) signaling pathway (AID 743215; active means well fitted inhibition curve with a large enough effect in the signal ratio in the repeat runs, not every such curve was filed as active; the % refers to the signal ratio). The procedure, abridged: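 Plated HEK293H PPARd-bla cells rested 5 h at 37 C and 5% CO2. Compound, then agonist L165041 at 300 nM final, was added; 17 h at 37 C followed. Substrate loading, 2 h room temperature, fluorescence measured.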

Test [15] deals with Bile acid receptor (Homo sapiens) (UniProt Q96RI1). The experiment in a line: qHTS assay to identify small molecule antagonists of the farnesoid-X-receptor (FXR) signaling pathway (AID 743217; active means well fitted inhibition curve with a large enough effect in the signal ratio in the repeat runs, not every such curve was filed as active; the % refers to the signal ratio; further: on the % scale 0 is the no-effect control and ±100 the full control effect). The procedure, abridged:
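Screen of the Tox21 10K library in quantitative HTS format using FXR-UAS-bla HEK 293T reporter cells. Agonist chenodeoxycholic acid, 50 uM final, added with compounds; 16 h incubation at 37 °C; beta-lactamase FRET fluorescence measured.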

Test [16] deals with Vitamin D3 receptor (Homo sapiens) (UniProt P11473). Nature of the test: qHTS assay to identify small molecule antagonists of the vitamin D receptor (VDR) signaling pathway (AID 743223; active means well fitted inhibition curve with a large enough effect in the signal ratio in the repeat runs, not every such curve was filed as active; the % refers to the signal ratio; further: on the % scale 0 is the no-effect control and ±100 the full control effect). The procedure, abridged: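 VDR-bla cells were plated, incubated 4 h at 37C, then given compound and 1alpha,25-dihydroxyvitamin D3 (3 nM final). After 16 h at 37C, LiveBLAzer B/G FRET substrate was added for 2 h at room temperature and fluorescence read.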
Chain of Vitamin D3 receptor (Homo sapiens) (P11473 whole entry, looked up): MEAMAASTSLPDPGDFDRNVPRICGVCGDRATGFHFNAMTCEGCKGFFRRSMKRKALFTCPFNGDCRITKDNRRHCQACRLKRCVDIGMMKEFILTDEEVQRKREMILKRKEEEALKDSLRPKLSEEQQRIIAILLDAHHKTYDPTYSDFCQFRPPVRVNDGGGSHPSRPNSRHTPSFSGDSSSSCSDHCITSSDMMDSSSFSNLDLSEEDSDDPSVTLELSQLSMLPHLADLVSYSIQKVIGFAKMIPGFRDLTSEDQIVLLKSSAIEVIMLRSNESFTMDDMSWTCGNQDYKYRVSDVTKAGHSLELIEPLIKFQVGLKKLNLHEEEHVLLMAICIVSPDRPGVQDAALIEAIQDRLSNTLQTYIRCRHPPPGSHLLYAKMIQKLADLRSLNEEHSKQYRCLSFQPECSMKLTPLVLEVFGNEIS

Test [17] can be described thus: qHTS assay to identify small molecule antagonists of the farnesoid-X-receptor (FXR) signaling pathway - cell viability counter screen (AID 743221; active means well fitted cell-killing curve with a large enough effect in the repeat runs, not every such curve was filed as active; further: nearly all actives have a fitted effect of over 50% in size; further: potency means the concentration at half of the fitted maximal effect). The procedure, abridged:
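FXR-UAS-bla HEK 293T cells were treated with test compounds plus chenodeoxycholic acid (50 uM final) for 16 h at 37 C. Cell viability in the same wells was then read as CellTiter-Glo luminescence after 30 min at room temperature.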

Test [18] addresses Vitamin D3 receptor (Homo sapiens) (UniProt P11473). Nature of the test: qHTS assay to identify small molecule agonists of the vitamin D receptor (VDR) signaling pathway (AID 743222; calls by dose curve; further: on the % scale 0 is the no-effect control and ±100 the full control effect). The procedure, abridged: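 Fluorescence from cleaved LiveBLAzer B/G FRET substrate served as readout. VDR-bla cells had been treated 16 h at 37C with test compounds in DMSO, following a 4 h settling period, and substrate was loaded for 2 h at RT.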

Test [19] concerns the target Retinoic acid receptor RXR-alpha (Homo sapiens) (UniProt P19793). The experiment in a line: qHTS assay to identify small molecule agonists of the RXR signaling pathway (AID 1159527; calls by dose curve; further: on the % scale 0 is the no-effect control and ±100 the full control effect; nearly all actives have a fitted effect of over 35% in size). The procedure, abridged: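 GeneBLAzer RXR-alpha-UAS-bla HEK 293T cells in medium with 2% charcoal-stripped FBS, pre-incubated 5 hr at 37 C, then exposed to compounds 16 hr. Beta-lactamase reporter read by FRET substrate, 2 hr room temperature, 460/530 nm emission.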

Molecules are shown by their SMILES. Results filed as inconclusive are left out. Unmarked numbers belong to inactive results. Calls of active or inactive are those of the source. Unless noted, the call rests on the fitted dose curve; in most records, active means well fitted curve in the direction sought with a large enough effect in the repeat runs; inconclusive means weak or mixed curves; inactive means no such curve, though single readings can be large; an effect the other way counts as inactive or inconclusive.

Chain of Retinoic acid receptor RXR-alpha (Homo sapiens) (P19793 whole entry, looked up): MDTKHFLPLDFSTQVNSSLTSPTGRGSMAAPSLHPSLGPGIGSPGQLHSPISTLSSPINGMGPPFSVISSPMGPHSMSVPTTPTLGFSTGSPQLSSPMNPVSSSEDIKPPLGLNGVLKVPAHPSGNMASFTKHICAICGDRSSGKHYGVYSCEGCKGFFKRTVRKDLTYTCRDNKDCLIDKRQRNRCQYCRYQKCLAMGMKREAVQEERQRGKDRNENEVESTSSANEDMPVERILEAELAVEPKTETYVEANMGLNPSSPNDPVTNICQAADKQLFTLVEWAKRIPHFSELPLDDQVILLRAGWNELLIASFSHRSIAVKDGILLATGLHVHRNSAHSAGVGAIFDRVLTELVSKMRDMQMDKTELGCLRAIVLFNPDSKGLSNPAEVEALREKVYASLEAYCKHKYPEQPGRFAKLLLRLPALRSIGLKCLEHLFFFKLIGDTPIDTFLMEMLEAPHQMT
Chain of Bile acid receptor (Homo sapiens) (Q96RI1 whole entry, looked up): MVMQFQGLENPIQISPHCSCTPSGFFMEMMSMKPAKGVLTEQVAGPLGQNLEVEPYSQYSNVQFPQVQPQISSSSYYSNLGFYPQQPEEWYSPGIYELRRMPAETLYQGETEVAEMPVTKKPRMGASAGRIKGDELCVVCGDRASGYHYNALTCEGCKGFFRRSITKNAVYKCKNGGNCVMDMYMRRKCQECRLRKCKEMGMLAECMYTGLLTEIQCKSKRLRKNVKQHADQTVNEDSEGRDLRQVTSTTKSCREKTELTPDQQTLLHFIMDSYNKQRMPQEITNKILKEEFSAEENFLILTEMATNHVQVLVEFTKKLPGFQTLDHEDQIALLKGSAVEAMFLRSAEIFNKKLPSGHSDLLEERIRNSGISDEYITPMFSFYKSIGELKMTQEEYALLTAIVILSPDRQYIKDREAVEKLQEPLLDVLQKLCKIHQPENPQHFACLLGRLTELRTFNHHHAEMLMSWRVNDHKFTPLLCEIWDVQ

In the case of `CCOC(=O)c1ccc(C2CCC(NC[C@H](O)COc3ccc(O)c(NS(C)(=O)=O)c3)CC2)cc1` (some centres undefined), the Potency in test [1] was 35.9 µM (active); in [3] it was 35.9 µM (active); in [5] it was 40.3 µM (active); in test [6] it was 35.9 µM (active). For the same compound, the Potency result in [2], in test [4], in test [7], in test [8] and in test [9] was “inactive” each time.
`CNC(=O)c1ccccc1Sc1ccc2c(/C=C/c3ccccn3)n[nH]c2c1`: the Potency in test [10] is 18.8 µM (active); in [5], 29.8 µM (active); in [6], 23.9 µM (active). For the same compound, the Potency result in test [7], in [8], in test [11], in test [12] and in test [13] was “inactive” in each case.
In the case of `CCCCCC/C=C\CCCCCCCC(=O)O`, the Potency entry in [1], in test [10], in test [14], in test [15], in [3] and in [4] was “inactive” in each case. Besides, the Potency result in test [16], in test [7], in [8] and in test [11] was “inactive” in each case.
As for `Cc1cccc(C)c1NC(=O)c1ccc(N)cc1`, the Potency entry in [1], in test [2], in test [10], in test [3], in [17] and in test [18] was “inactive” throughout. The Potency entry in [16], in [6], in test [7], in [8], in test [12] and in test [13] was “inactive” in each case. For the same compound, the Potency result in [19] was “inactive”.
Take `C=CC(=O)OCCOC(=O)C=C`: the Potency entry in test [10], in test [17], in test [16], in test [6], in test [7] and in test [8] was “inactive” in each case. The Potency entry in test [12] and in test [13] was “inactive” in each case.
As for `CC(C)Cn1cnc2c(N)nc3ccccc3c21`, the Potency result in [1], in [2], in [14], in test [15], in [3] and in [4] was “inactive” each time. Also, the Potency result in [17], in [18], in test [16], in test [5], in test [6] and in [7] was “inactive” in each case. Also, in [8], the Potency result is “inactive”. Moreover, the activity, negative = cytotoxicity in test [9] was -2.84% [at 19 µM]. In addition, the activation in test [19] was 13.7% [at 15.8 µM].
With `CC(C)(C)c1csc(-c2cc3cc(OCc4ccccc4CC(=O)O)ccc3o2)n1`, the Potency in [1] was 24.5 µM (active); in test [10] it was 30.9 µM (active). Moreover, the Potency entry in test [4], in [17], in [7] and in test [8] was “inactive” throughout.
Consider `CCCCOC(=O)CO`, for which the Potency result in test [1], in test [2], in [14], in test [3], in test [17] and in [18] was “inactive” throughout. Moreover, the Potency entry in test [16], in test [5], in test [6], in test [7], in test [8] and in test [11] was “inactive” each time. Besides, the Potency result in test [12], in [13] and in test [19] was “inactive” throughout.
For `CCN1C(=O)c2ccccc2C1Nc1ccc(OCCN2CCCCC2)cc1` (centres undefined), the Potency result in test [1], in test [2], in test [10], in test [15], in [3] and in [4] was “inactive” in each case. The Potency entry in test [17], in test [18], in [16], in [5], in test [6] and in test [7] was “inactive” throughout. Moreover, the Potency result in test [8], in test [12], in test [13] and in test [19] was “inactive” each time.
For the compound `O=C1CCc2ccc(OCCCCN3CCN(c4cccc(Cl)c4Cl)CC3)cc2N1`, the Potency in [10] was 13.3 µM (active); in [3], 13.3 µM (active); in test [17] it was 16.8 µM (active); in test [5], 11.9 µM (active); in test [6], 10.7 µM (active); in test [7], 26.8 µM (active). Also, the Potency entry in [4], in test [8] and in test [12] was “inactive” each time.

The values above are taken from PubChem BioAssay (Tox21).
